{"source": "PubChem BioAssay AID651704", "about": "(Broad Institute, 2012)", "note": "The whole screen tested about 350,000 compounds, of which about 1,600 (0.46%) were called active.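 The calls were made as follows: active = every replicate reaching a set inhibition limit, whatever the replicate mean (cut at about 25% in these data); inconclusive = mean inhibition reaches that limit but some replicates miss it; inactive = the rest.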 Only a selection was taken, and actives are over-represented in it overall."}
{"target": "Protein AF-9 (Homo sapiens) (UniProt P42568)", "sequence (P42568 whole entry, looked up)": "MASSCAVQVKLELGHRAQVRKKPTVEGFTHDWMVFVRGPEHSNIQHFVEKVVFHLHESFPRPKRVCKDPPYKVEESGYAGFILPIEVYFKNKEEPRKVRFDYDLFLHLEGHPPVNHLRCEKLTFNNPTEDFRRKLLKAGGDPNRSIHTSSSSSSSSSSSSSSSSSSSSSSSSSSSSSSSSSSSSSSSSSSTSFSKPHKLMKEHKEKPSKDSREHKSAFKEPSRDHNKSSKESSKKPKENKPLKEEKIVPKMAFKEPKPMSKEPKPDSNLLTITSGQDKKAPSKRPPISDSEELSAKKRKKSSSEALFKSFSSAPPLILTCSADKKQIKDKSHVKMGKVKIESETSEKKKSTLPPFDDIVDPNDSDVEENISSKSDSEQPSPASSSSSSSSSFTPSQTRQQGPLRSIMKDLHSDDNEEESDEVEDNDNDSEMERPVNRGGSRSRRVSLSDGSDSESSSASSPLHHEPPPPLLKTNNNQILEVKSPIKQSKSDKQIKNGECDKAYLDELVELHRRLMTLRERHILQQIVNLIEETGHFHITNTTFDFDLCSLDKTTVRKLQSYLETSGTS", "assay": "inhibitors of AF4 peptide binding to AF9, primary screen, biochemical, AlphaScreen, biotin-AF4 peptide, FLAG-AF9, single point (AID 651704);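 also: 0% = plate neutral control median and 100% = total signal loss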", "conditions": "at 10 µM, stronger effect = higher value"}
{"smiles": "COc1ccc(NS(=O)(=O)c2cc(NC(=O)C3CCCCC3)ccc2N2CCOCC2)cc1", "inhibition": "1.75% (inactive)"}
{"smiles": "Cn1cnc(S(=O)(=O)N2C[C@H](O)COC[C@@H]3O[C@H](CC(=O)NC4CCCC4)CC[C@H]32)c1", "inhibition": "-0.241% (inactive)"}
{"smiles": "COC(=O)c1c(C)oc(C)c1S(=O)(=O)Nc1ccc(C(C)C)cc1", "inhibition": "0.192% (inactive)"}
{"smiles": "C[C@H]1CN([C@@H](C)CO)C(=O)Cc2cc(N(C)C)ccc2O[C@@H]1CN(C)Cc1ccc(-c2ccccc2)cc1", "inhibition": "51.6% (active)"}
{"smiles": "CNC(=O)CN1C(=O)NC(c2ccccc2)(c2ccccc2)C1=O", "inhibition": "0.637% (inactive)"}
{"smiles": "O=C(CC1CC1)N[C@@H]1C[C@@H]2O[C@H](CO)CC[C@@H]2O[C@@H]1CCc1ccc(C#Cc2ccccc2)cc1", "inhibition": "-5.03% (inactive)"}
{"smiles": "COc1ccccc1-c1cc(NC(C)=O)c2ncc(-c3ccc(F)cc3)n2c1", "inhibition": "-6.86% (inactive)"}
{"smiles": "O=S(=O)(NC1CCCCC1N1CCN(c2ccccc2F)CC1)c1ccccc1", "note": "(configuration not stated)", "inhibition": "5.55% (inactive)"}
{"smiles": "CCC(=O)N1C[C@H](C)[C@H](OC)CN(C)C(=O)c2cc(NC(=O)Nc3cccc(F)c3)ccc2OC[C@@H]1C", "inhibition": "2.75% (inactive)"}
{"smiles": "COc1cc2c(cc1NC(=O)COC(=O)/C=C/c1ccccc1)oc1ccccc12", "inhibition": "30.3% (active)"}
{"smiles": "CN1CCN(CCNC(=O)Nc2ccc([N+](=O)[O-])cc2)CC1", "inhibition": "-2.1% (inactive)"}
{"smiles": "Cc1ccc(Nc2ccccc2N)cc1", "inhibition": "49% (active)"}
{"smiles": "Cc1cccc(-c2ccc([C@@H]3[C@H]4CN(C(=O)c5ccccc5)CC(=O)N4[C@H]3CO)cc2)c1", "inhibition": "2.35% (inactive)"}
{"smiles": "CCNC(=O)C[C@@H]1CC[C@@H]2[C@H](COC[C@H](O)CN2S(=O)(=O)c2ccc(Oc3ccccc3)cc2)O1", "inhibition": "-1.5% (inactive)"}
{"smiles": "N#C[C@@H]1[C@H](c2ccccc2-c2cccc(F)c2)[C@@H](CO)N1C(=O)C1CCCC1", "inhibition": "-0.992% (inactive)"}
{"smiles": "O=C(O)c1ccc(N/N=C/c2cn(-c3ccccc3)nc2-c2cccs2)cc1", "inhibition": "3.91% (inactive)"}
{"smiles": "Cc1noc(C)c1COc1ccc(C(=O)NCCOc2ccccc2)cc1", "inhibition": "-1.51% (inactive)"}
{"smiles": "COc1cccc(S(=O)(=O)Nc2ccc3c(c2)[C@H]2C[C@H](CC(=O)N4CCCCC4)O[C@@H](CO)[C@H]2O3)c1", "inhibition": "0.52% (inactive)"}
{"smiles": "O=C(Nc1ccccc1)C1CCN(C(=O)c2ccc(Br)cc2)CC1", "inhibition": "-2.26% (inactive)"}
{"smiles": "C[C@H](CO)N1C[C@H](C)[C@H](CN(C)C(=O)CCN(C)C)OCc2ccccc2-c2c(n(C)c3ccccc23)C1=O", "inhibition": "2.11% (inactive)"}
{"smiles": "C/C=C/c1ccc([C@@H]2[C@@H](CO)N(C(=O)CN(C)C)C23CN(C(=O)C2CCCC2)C3)cc1", "inhibition": "4.6% (inactive)"}
{"smiles": "Cc1cc(C)nc(N/N=C/c2c(CO)cnc(C)c2O)n1", "inhibition": "-5.08% (inactive)"}
